Holding throughout (test): DAPPL (digital affinity profiling via proximity ligation, sequencing); 10 mM Tris-HCl pH 7.5, 50 mM NaCl, 1 mM DTT, 4% glycerol, room temperature, 30 min; GST-TFs on glutathione beads, 16-mer random dsDNA library, 0.1% formaldehyde crosslink after washing; high values mean tight binding
Common to all, as to details: protein: recombinant; tags: N-terminal GST; dsDNA, one strand shown

Assay [1] deals with T1, FLI1 (Homo sapiens, UniProt Q01543 1-452).
T1 sequence: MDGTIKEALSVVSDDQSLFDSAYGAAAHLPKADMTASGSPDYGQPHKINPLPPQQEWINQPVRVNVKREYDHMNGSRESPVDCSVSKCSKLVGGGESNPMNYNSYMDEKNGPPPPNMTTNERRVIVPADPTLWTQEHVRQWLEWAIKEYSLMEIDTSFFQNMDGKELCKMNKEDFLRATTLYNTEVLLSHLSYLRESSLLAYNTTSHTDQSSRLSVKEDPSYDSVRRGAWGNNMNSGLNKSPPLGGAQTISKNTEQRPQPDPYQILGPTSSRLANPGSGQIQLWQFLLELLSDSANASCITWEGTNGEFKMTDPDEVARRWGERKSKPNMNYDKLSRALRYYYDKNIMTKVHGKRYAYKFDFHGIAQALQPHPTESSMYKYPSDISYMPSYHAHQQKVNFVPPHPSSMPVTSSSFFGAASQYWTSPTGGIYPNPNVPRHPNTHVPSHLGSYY
The essentials: (§1)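 Human transcription factors fused to GST were expressed in yeast, captured on glutathione beads, given DNA barcodes and pooled with a GST-only negative control. Pools were incubated with 200 nmole of a 16-mer random double-stranded DNA library in Tris/NaCl/DTT/glycerol buffer at room temperature for 30 min. They were then washed, crosslinked with 0.1% formaldehyde, proximity-ligated (BsaI/T4 ligase, 1 h, 37 °C), PCR-amplified and sequenced on an Illumina NextSeq500. Binding signal is each 6-mer's read frequency for a factor divided by its frequency for the GST control.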

For assay [2], the target named is T2, ELK1 (Homo sapiens, UniProt P19419 1-428).
T2 sequence: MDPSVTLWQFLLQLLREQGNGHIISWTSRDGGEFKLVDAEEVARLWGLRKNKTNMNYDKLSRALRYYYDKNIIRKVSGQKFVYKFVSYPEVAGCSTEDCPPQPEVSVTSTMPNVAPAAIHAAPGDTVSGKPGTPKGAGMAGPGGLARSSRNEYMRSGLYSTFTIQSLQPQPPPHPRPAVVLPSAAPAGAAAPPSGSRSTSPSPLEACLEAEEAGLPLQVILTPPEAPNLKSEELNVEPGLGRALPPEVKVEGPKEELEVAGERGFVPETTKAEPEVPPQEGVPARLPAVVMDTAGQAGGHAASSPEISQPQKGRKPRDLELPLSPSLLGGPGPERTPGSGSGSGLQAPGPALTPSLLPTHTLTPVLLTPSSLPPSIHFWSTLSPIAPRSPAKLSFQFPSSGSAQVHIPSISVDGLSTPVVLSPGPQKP
Summed up: as §1

Assay [3] concerns the target T3, GABPA (Homo sapiens, UniProt Q06546 1-454).
T3 sequence: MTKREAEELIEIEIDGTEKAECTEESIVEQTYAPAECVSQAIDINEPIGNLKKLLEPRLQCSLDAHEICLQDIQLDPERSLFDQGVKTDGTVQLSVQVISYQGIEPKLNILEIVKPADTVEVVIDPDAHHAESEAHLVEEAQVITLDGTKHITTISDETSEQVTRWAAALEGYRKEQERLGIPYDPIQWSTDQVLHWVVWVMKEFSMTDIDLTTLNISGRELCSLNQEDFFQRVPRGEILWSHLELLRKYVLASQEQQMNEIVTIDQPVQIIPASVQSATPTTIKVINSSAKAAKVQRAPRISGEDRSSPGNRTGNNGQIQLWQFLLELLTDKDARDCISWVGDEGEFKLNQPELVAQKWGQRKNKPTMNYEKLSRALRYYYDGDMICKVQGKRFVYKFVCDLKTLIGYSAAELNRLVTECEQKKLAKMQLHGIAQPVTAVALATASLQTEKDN
Summed up: as §1

The target of assay [4] is T4, ERG (Homo sapiens, UniProt P11308 1-479).
T4 sequence: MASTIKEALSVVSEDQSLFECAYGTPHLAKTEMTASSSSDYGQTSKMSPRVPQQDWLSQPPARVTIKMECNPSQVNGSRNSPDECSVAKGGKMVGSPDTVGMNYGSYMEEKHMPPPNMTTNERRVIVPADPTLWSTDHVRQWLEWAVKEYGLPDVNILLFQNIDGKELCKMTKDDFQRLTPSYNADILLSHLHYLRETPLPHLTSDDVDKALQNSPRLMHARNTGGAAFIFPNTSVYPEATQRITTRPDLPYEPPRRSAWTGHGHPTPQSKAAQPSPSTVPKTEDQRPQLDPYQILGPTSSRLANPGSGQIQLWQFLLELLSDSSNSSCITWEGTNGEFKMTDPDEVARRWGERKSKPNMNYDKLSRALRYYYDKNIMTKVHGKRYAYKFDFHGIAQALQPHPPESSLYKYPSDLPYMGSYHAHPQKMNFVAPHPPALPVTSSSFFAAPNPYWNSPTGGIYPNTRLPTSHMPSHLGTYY
Summed up:
as §1

The target in assay [5] is ELF1 (Homo sapiens, UniProt P32519 1-619). Summed up:
as §1

The target in assay [6] is T5, EHF (Homo sapiens, UniProt Q9NZC4 1-300).
T5 sequence: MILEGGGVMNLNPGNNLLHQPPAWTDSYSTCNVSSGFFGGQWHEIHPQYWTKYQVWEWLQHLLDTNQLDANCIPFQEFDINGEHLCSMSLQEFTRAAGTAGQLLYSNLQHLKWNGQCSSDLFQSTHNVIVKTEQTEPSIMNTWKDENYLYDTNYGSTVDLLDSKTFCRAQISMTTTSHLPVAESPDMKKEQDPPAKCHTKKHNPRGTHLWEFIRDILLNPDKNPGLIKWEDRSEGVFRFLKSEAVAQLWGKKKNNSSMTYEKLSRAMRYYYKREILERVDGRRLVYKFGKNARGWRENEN
The essentials:
as §1

The target in assay [7] is SPI1 (Homo sapiens, UniProt P17947 1-270). Summed up:
as §1

Assay [8] addresses SPIB (Homo sapiens, UniProt Q01892 1-262). The essentials: as §1
For assay [9], the target named is T6, ELK3 (Homo sapiens, UniProt P41970 1-407).
T6 sequence: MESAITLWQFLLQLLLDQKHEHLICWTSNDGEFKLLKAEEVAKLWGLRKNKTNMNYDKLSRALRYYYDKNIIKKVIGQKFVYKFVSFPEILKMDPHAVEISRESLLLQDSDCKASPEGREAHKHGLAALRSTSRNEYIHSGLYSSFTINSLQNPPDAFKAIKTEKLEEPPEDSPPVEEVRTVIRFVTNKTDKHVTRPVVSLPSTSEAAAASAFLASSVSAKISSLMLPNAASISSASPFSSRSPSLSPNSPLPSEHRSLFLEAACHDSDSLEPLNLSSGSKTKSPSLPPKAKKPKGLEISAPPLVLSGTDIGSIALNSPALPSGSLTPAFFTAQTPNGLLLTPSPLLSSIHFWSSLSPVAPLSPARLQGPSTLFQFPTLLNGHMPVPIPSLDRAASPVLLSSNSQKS
The essentials:
as §1

Assay [10] has as its target SPI1 (Homo sapiens, UniProt P17947 1-270). The essentials:
as §1
This is another data set of the same source.

Chain of ELF1 (P32519 whole entry): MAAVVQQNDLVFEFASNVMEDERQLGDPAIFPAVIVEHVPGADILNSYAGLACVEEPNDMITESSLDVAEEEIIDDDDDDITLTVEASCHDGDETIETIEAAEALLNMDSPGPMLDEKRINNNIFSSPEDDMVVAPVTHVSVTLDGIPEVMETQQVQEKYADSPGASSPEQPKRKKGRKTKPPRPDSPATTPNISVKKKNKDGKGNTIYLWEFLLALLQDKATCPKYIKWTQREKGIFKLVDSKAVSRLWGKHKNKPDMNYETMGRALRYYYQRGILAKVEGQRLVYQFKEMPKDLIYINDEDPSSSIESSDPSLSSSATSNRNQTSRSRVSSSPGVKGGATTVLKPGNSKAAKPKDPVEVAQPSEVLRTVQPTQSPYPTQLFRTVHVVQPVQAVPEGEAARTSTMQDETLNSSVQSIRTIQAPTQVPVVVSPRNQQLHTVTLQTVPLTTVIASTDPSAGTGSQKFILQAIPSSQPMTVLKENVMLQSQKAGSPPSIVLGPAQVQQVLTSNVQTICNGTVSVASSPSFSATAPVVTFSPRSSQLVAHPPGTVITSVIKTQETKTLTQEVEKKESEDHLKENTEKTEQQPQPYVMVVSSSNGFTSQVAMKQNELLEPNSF
Chain of SPIB (Q01892 whole entry): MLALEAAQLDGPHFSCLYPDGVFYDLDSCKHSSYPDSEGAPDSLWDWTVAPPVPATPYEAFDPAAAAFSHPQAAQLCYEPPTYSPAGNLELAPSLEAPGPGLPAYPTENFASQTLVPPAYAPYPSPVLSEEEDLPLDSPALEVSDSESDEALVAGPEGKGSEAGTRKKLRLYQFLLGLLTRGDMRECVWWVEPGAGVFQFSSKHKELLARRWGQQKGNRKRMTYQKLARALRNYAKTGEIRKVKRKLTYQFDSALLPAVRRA

On to CTACTC, for which the binding signal is 1.42 fold enrichment (6-mer frequency, TF over GST control) in assay [1]; 1.36 fold enrichment (6-mer frequency, TF over GST control) in [2]; 1.51 fold enrichment (6-mer frequency, TF over GST control) in assay [3]; 1.38 fold enrichment (6-mer frequency, TF over GST control) in assay [4]; 1.44 fold enrichment (6-mer frequency, TF over GST control) in [5]; 1.38 fold enrichment (6-mer frequency, TF over GST control) in assay [6]. The binding signal in assay [7] is 1.47 fold enrichment (6-mer frequency, TF over GST control); in [8], 1.59 fold enrichment (6-mer frequency, TF over GST control); in [9], 1.46 fold enrichment (6-mer frequency, TF over GST control).
On to ATTTCC, for which the binding signal in [1] is 3.94 fold enrichment (6-mer frequency, TF over GST control); in assay [2], 3.9 fold enrichment (6-mer frequency, TF over GST control); in assay [3], 3.59 fold enrichment (6-mer frequency, TF over GST control); in assay [4], 5.18 fold enrichment (6-mer frequency, TF over GST control); in [5] it was 3.51 fold enrichment (6-mer frequency, TF over GST control); in assay [6], 4.16 fold enrichment (6-mer frequency, TF over GST control). For the same sequence, the binding signal in assay [10] was 3.71 fold enrichment (6-mer frequency, TF over GST control); in [8], 4.18 fold enrichment (6-mer frequency, TF over GST control); in assay [9], 4.09 fold enrichment (6-mer frequency, TF over GST control).
Take GCTTCC: the binding signal in assay [1] was 3.32 fold enrichment (6-mer frequency, TF over GST control); in [2] it was 3.85 fold enrichment (6-mer frequency, TF over GST control); in [3], 3.27 fold enrichment (6-mer frequency, TF over GST control); in assay [4], 4 fold enrichment (6-mer frequency, TF over GST control); in [5] it was 3.21 fold enrichment (6-mer frequency, TF over GST control); in [6], 3.72 fold enrichment (6-mer frequency, TF over GST control). Besides, the binding signal in assay [10] is 3.73 fold enrichment (6-mer frequency, TF over GST control); in [8], 3.8 fold enrichment (6-mer frequency, TF over GST control); in [9], 4.31 fold enrichment (6-mer frequency, TF over GST control).
In the case of TTTGCC, the binding signal is 1.42 fold enrichment (6-mer frequency, TF over GST control) in assay [1]; 1.26 fold enrichment (6-mer frequency, TF over GST control) in assay [2]; 1.2 fold enrichment (6-mer frequency, TF over GST control) in assay [3]; 1.26 fold enrichment (6-mer frequency, TF over GST control) in [4]; 1.23 fold enrichment (6-mer frequency, TF over GST control) in [5]; 1.22 fold enrichment (6-mer frequency, TF over GST control) in assay [6]. In addition, the binding signal in [7] is 1.23 fold enrichment (6-mer frequency, TF over GST control); in assay [8], 1.31 fold enrichment (6-mer frequency, TF over GST control); in [9] it was 1.21 fold enrichment (6-mer frequency, TF over GST control).
Consider TTCCGG, for which the binding signal was 5.8 fold enrichment (6-mer frequency, TF over GST control) in [1]; 5.94 fold enrichment (6-mer frequency, TF over GST control) in assay [2]; 5.16 fold enrichment (6-mer frequency, TF over GST control) in assay [3]; 7.1 fold enrichment (6-mer frequency, TF over GST control) in assay [4]; 5.41 fold enrichment (6-mer frequency, TF over GST control) in assay [5]; 5.96 fold enrichment (6-mer frequency, TF over GST control) in [6]. Besides, the binding signal in assay [10] is 5.73 fold enrichment (6-mer frequency, TF over GST control); in [8], 5.9 fold enrichment (6-mer frequency, TF over GST control); in [9], 6.93 fold enrichment (6-mer frequency, TF over GST control).
On to ACAATC, for which the binding signal in assay [1] is 1.08 fold enrichment (6-mer frequency, TF over GST control); in assay [2], 1.09 fold enrichment (6-mer frequency, TF over GST control); in assay [3], 1.19 fold enrichment (6-mer frequency, TF over GST control); in assay [4] it was 1.16 fold enrichment (6-mer frequency, TF over GST control); in assay [5] it was 1.21 fold enrichment (6-mer frequency, TF over GST control); in assay [6], 1.13 fold enrichment (6-mer frequency, TF over GST control). In addition, the binding signal in [7] was 1.12 fold enrichment (6-mer frequency, TF over GST control); in assay [8], 1.09 fold enrichment (6-mer frequency, TF over GST control); in assay [9], 1.13 fold enrichment (6-mer frequency, TF over GST control).
Consider ATTTCA, for which the binding signal in [1] is 1.23 fold enrichment (6-mer frequency, TF over GST control); in [2], 1.17 fold enrichment (6-mer frequency, TF over GST control); in [3], 1.23 fold enrichment (6-mer frequency, TF over GST control); in [4], 1.25 fold enrichment (6-mer frequency, TF over GST control); in assay [5] it was 1.21 fold enrichment (6-mer frequency, TF over GST control); in assay [6], 1.24 fold enrichment (6-mer frequency, TF over GST control). The binding signal was 1.23 fold enrichment (6-mer frequency, TF over GST control) in [7]; 1.26 fold enrichment (6-mer frequency, TF over GST control) in [8]; 1.23 fold enrichment (6-mer frequency, TF over GST control) in assay [9].

Values taken from publication PMC7862700, “An all-to-all approach to the identification of sequence-specific readers for epigenetic DNA modifications on cytosine”.
